Results filed as inconclusive are left out. A number with no mark means an inactive call. Calls follow the shape of the full dose curve.
Test: p53 small molecule agonists, cell-based qHTS assay with rat liver microsomes (AID 1963578)
Settings: HCT-116 p53RE-bla, beta-lactamase ratio, 16 h; series mostly up to 66 µM; activation: at the top concentration
Method in brief: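 Metabolic activation is supplied by rat liver microsomes with NADPH (each 0.5 mg/mL final). p53RE-bla cells incubate with compound 16 h at 37 C; reporter activity is measured by LiveBLAzer fluorescence.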
% is scaled to controls: 0 for no effect and ±100 for the full control effect.

Row | Structure (SMILES) | activation
1 | O=C(O)c1cc(C(=O)O)c(C(=O)O)cc1C(=O)O | 11.2%
2 | O=S(=O)(O)c1ccc(N=Nc2c(O)ccc3ccccc23)cc1 | -0.976%
3 | COS(=O)(=O)C(F)(F)F | -8.04%
4 | O=C(NS(=O)(=O)/C=C/c1ccccc1)c1ccc(F)cc1Cl | -5.94%
5 | CC(C)(Sc1cc(C(C)(C)C)c(O)c(C(C)(C)C)c1)Sc1cc(C(C)(C)C)c(O)c(C(C)(C)C)c1 | 1.21% [at 30.3 µM]
6 | Nc1c(N=Nc2ccc(-c3ccc(N=Nc4cc(S(=O)(=O)O)c5ccccc5c4N)cc3)cc2)cc(S(=O)(=O)O)c2ccccc12 | -3.32%
7 | CC(C)NCCCC1(C(N)=O)c2ccccc2-c2ccccc21 | -4.19% [at 30.3 µM]
8 | CCCCCc1ccc(N)cc1 | -1.72%
9 | CC/C=C\CCOC(=O)c1ccccc1O | 0.459%
10 | CCCCCCCCCCCCCCNCCO | 0.326% [at 30.3 µM]
11 | O=C1OC(O)C(C(Cl)Cl)=C1Cl (configuration not stated) | -9.79%
12 | Cc1cc2c(s1)Nc1ccccc1N=C2N1CCN(C)CC1 | 3.64% [at 30.3 µM]
13 | CC1(C)CC(OC(=O)CCCCCCCCC(=O)OC2CC(C)(C)NC(C)(C)C2)CC(C)(C)N1 | 0.45% [at 13.6 µM]
14 | C=CC(=O)OCCOCCOC(=O)C=C | -5.89%
15 | FC(F)(F)C(F)(F)C(F)(F)C(F)(F)C(F)(F)C(F)(F)C(F)(F)C(F)(F)Br | 0.252% [at 30.3 µM]
16 | C=CC(=O)OCCOCC(CC)(COCCOC(=O)C=C)COCCOC(=O)C=C | -6.85%
17 | C[C@H]1O[C@H](O[C@H]2[C@H](O)[C@@H](O)[C@@H](O[C@H]3[C@H](O)[C@@H](O)[C@H](O)O[C@@H]3CO)O[C@@H]2CO)[C@H](O)[C@@H](O)[C@@H]1N[C@H]1C=C(CO)[C@@H](O)[C@H](O)[C@H]1O | 0.148% [at 30.3 µM]

From PubChem BioAssay (Tox21)
